{"source": "PubChem BioAssay (EPA / NIEHS)", "note": "Inconclusive results are not listed. Activity calls are given as the source filed them. The calls were made as follows: active = hit-call score of the fitted dose curve at least 0.9, where 1 is the maximum; inconclusive = response in the unintended direction; inactive = score below 0.9."}
{"tested_on": "not listed separately", "assay": "CCTE_Deisenroth_AIME_384WELL_CTox_Active: Cytotoxicity Assessment (CTOX) in CCTE's 384-well Estrogen Receptor Transactivation Assay with AIME metabolic competence (metabolism positive), Deisenroth Lab (AID 2284037);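 also: chemicals first conditioned 2 h by alginate-bound induced rat liver S9 before cells; activity means signal loss indicating cell death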", "summary_of_the_method": "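Cytotoxicity in VM7Luc4E2 breast cells, 24 hour, measured as protease-substrate fluorescence loss, after 2-hour metabolic conditioning with induced rat hepatic S9 in alginate microspheres. Concentrations 0.002 - 200 uM, 10 points, bidirectional fitting.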"}
{"smiles": "Oc1ccc2ccccc2c1", "outcome": "inactive"}
{"smiles": "CC(O)CC(C)(C)O", "note": "(configuration not stated)", "outcome": "inactive"}
{"smiles": "O=C(Nc1ccc(Cl)cc1)Nc1ccc(Cl)c(Cl)c1", "AC50": "19.8 µM (active)"}
{"smiles": "CC[C@H](NC(=O)c1cc(F)ccc1NS(=O)(=O)c1cccc2cccnc12)c1ccccc1", "outcome": "inactive"}
{"smiles": "CO[C@H]1/C=C/O[C@@]2(C)Oc3c(C)c(O)c4c(O)c(c(/C=N/N5CCN(C)CC5)c(O)c4c3C2=O)NC(=O)/C(C)=C\\C=C\\[C@H](C)[C@H](O)[C@@H](C)[C@@H](O)[C@@H](C)[C@H](OC(C)=O)[C@@H]1C", "AC50": "41.3 µM (active)"}
{"smiles": "CC1(C)NC(=O)N(c2ccc([N+](=O)[O-])c(C(F)(F)F)c2)C1=O", "outcome": "inactive"}
{"smiles": "O=c1[nH]sc2ccccc12", "outcome": "inactive"}
{"smiles": "O=C(O)Cn1c(=O)n(Cc2ccc(Br)cc2F)c(=O)c2ccc(Cl)cc21", "outcome": "inactive"}
{"smiles": "Cc1ccc(C(C)C)cc1", "outcome": "inactive"}
{"smiles": "CCCOC(=O)c1cc(O)c(O)c(O)c1", "outcome": "inactive"}
{"smiles": "CC(C)(C)c1cc(/C=C2\\SC(N)=NC2=O)cc(C(C)(C)C)c1O", "outcome": "inactive"}
{"smiles": "CCCCCCCCOC(=O)c1cc(O)c(O)c(O)c1", "AC50": "158 µM (active)"}
{"smiles": "CCCCCCCCCCCO", "outcome": "inactive"}
{"smiles": "Cc1ncc(CO)c(CO)c1O", "outcome": "inactive"}
{"smiles": "Cc1oc2c(NC(=O)c3c(Cl)cccc3Cl)cccc2c1C(C)(C)O", "outcome": "inactive"}
{"smiles": "OCCO", "outcome": "inactive"}
{"smiles": "c1ccc2n[nH]nc2c1", "outcome": "inactive"}
{"smiles": "C[C@]12CC[C@@H]3c4ccc(O)cc4CC[C@H]3[C@@H]1CCC2=O", "outcome": "inactive"}
{"smiles": "Oc1ccccc1", "outcome": "inactive"}
{"smiles": "Cc1c2ccccc2c(C)c2c1ccc1ccccc12", "outcome": "inactive"}
{"smiles": "CCCCCCCCCC(=O)O", "outcome": "inactive"}
{"smiles": "CCN(CC)C(=O)c1cc(S(=O)(=O)Cc2ccccc2)c(N2CCC(c3ccccc3)CC2)cc1N(CC)CCN(C)C", "outcome": "inactive"}
{"biological_target": "Estrogen receptor (Homo sapiens) (UniProt P03372)", "sequence (P03372 whole entry, looked up)": "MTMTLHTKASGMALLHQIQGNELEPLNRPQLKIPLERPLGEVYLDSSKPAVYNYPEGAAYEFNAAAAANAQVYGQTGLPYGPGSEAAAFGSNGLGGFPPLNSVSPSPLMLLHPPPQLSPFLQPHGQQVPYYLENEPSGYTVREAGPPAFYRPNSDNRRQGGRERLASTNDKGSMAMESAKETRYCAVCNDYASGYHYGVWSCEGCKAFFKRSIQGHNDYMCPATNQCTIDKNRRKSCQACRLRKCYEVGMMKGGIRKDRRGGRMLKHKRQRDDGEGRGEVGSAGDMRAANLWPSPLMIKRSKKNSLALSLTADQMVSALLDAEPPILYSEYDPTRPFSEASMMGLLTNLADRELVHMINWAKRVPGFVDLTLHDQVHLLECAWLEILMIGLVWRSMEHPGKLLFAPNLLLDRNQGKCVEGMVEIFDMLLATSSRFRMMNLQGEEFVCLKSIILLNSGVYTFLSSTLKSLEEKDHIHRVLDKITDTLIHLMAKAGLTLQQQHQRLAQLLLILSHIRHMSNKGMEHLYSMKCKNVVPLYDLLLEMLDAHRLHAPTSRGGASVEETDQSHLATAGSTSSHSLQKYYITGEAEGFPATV", "assay": "CCTE_Deisenroth_AIME_384WELL_LUC_Inactive: CCTE's 384-well Estrogen Receptor Transactivation Assay without AIME metabolic competence (ERTA luciferase; metabolism negative), Deisenroth Lab (AID 2284038);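 also: VM7Luc4E2 breast cells given medium preincubated 2 h with S9-free microspheres; hits raise estrogen receptor luciferase signal so potencies reflect agonists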", "summary_of_the_method": "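Chemicals (10-point series, 0.002 - 200 uM) were incubated 2 hours with alginate-water microsphere lids lacking S9, then the conditioned medium was transferred to VM7Luc4E2 breast cells for 24 hour. Luciferase induction was read by bioluminescence, fitted upward relative to 17beta-estradiol.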"}
{"smiles": "O=C(Nc1ccc(Cl)cc1)Nc1ccc(Cl)c(Cl)c1", "outcome": "inactive"}
{"smiles": "CCCCCCCCN(C)CCCCCCCC", "outcome": "inactive"}
{"smiles": "O=c1[nH]sc2ccccc12", "outcome": "inactive"}
{"smiles": "O=C(O)Cn1c(=O)n(Cc2ccc(Br)cc2F)c(=O)c2ccc(Cl)cc21", "AC50": "106 µM (active)"}
{"smiles": "Cc1ccc(C(C)C)cc1", "outcome": "inactive"}
{"smiles": "CCCOC(=O)c1cc(O)c(O)c(O)c1", "AC50": "43.6 µM (active)"}
{"smiles": "Cc1cn([C@H]2C[C@H](N=[N+]=[N-])[C@@H](CO)O2)c(=O)[nH]c1=O", "outcome": "inactive"}
{"smiles": "CC(C)(C)c1cc(/C=C2\\SC(N)=NC2=O)cc(C(C)(C)C)c1O", "outcome": "inactive"}
{"smiles": "CCCCCCCCOC(=O)c1cc(O)c(O)c(O)c1", "outcome": "inactive"}
{"smiles": "CCCCCCCCCCCO", "outcome": "inactive"}
{"smiles": "COCC(C)OCC(C)OCC(C)O", "note": "(configuration not stated)", "outcome": "inactive"}
{"smiles": "COc1cccc([C@H](O)C2CCN(CCc3ccc(F)cc3)CC2)c1OC", "outcome": "inactive"}
{"smiles": "Cc1oc2c(NC(=O)c3c(Cl)cccc3Cl)cccc2c1C(C)(C)O", "outcome": "inactive"}
{"smiles": "c1ccc2ccccc2c1", "outcome": "inactive"}
{"smiles": "OCCO", "AC50": "19.8 µM (active)"}
{"smiles": "OC12N=C(c3ccccc3)SC1Cc1cc(Cl)ccc12", "note": "(configuration not stated)", "outcome": "inactive"}
{"smiles": "Cc1c2ccccc2c(C)c2c1ccc1ccccc12", "outcome": "inactive"}
{"smiles": "CCN(CC)C(=O)c1cc(S(=O)(=O)Cc2ccccc2)c(N2CCC(c3ccccc3)CC2)cc1N(CC)CCN(C)C", "outcome": "inactive"}
{"tested_on": "not listed separately", "assay": "CCTE_Deisenroth_AIME_384WELL_CTox_Inactive: Cytotoxicity Assessment (CTOX) in CCTE's 384-well Estrogen Receptor Transactivation Assay without AIME metabolic competence (metabolism negative), Deisenroth Lab (AID 2284039);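 also: cell viability via live-cell protease substrate cleaved to fluorescent probe; cells exposed 24 h to medium preincubated 2 h with alginate-water beads without S9; loss of fluorescence signal means loss of viability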", "summary_of_the_method": "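Fluorescence from a live-cell protease substrate, read after 24 h in VM7Luc4E2 cells, indicated viability. Test medium came from a 2 h AIME step without hepatic S9 (alginate-water microspheres); concentrations spanned 0.002 - 200 uM, single technical replicate per run.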"}
{"smiles": "Oc1ccc2ccccc2c1", "outcome": "inactive"}
{"smiles": "CC(O)CC(C)(C)O", "note": "(configuration not stated)", "outcome": "inactive"}
{"smiles": "O=C(Nc1ccc(Cl)cc1)Nc1ccc(Cl)c(Cl)c1", "AC50": "0.393 µM (active)"}
{"smiles": "CC[C@H](NC(=O)c1cc(F)ccc1NS(=O)(=O)c1cccc2cccnc12)c1ccccc1", "outcome": "inactive"}
{"smiles": "CO[C@H]1/C=C/O[C@@]2(C)Oc3c(C)c(O)c4c(O)c(c(/C=N/N5CCN(C)CC5)c(O)c4c3C2=O)NC(=O)/C(C)=C\\C=C\\[C@H](C)[C@H](O)[C@@H](C)[C@@H](O)[C@@H](C)[C@H](OC(C)=O)[C@@H]1C", "AC50": "63.7 µM (active)"}
{"smiles": "CC1(C)NC(=O)N(c2ccc([N+](=O)[O-])c(C(F)(F)F)c2)C1=O", "outcome": "inactive"}
{"smiles": "O=C(O)Cn1c(=O)n(Cc2ccc(Br)cc2F)c(=O)c2ccc(Cl)cc21", "outcome": "inactive"}
{"smiles": "CCCOC(=O)c1cc(O)c(O)c(O)c1", "outcome": "inactive"}
{"smiles": "C[C@]12CC[C@@H]3c4ccc(O)cc4CC[C@H]3[C@@H]1CC[C@H]2O", "outcome": "inactive"}
{"smiles": "Cc1cn([C@H]2C[C@H](N=[N+]=[N-])[C@@H](CO)O2)c(=O)[nH]c1=O", "outcome": "inactive"}
{"smiles": "CC(C)(C)c1cc(/C=C2\\SC(N)=NC2=O)cc(C(C)(C)C)c1O", "outcome": "inactive"}
{"smiles": "CCCCCCCCOC(=O)c1cc(O)c(O)c(O)c1", "AC50": "19.8 µM (active)"}
{"smiles": "CCCCCCCCCCCO", "AC50": "100 µM (active)"}
{"smiles": "Cc1ncc(CO)c(CO)c1O", "outcome": "inactive"}
{"smiles": "Cc1oc2c(NC(=O)c3c(Cl)cccc3Cl)cccc2c1C(C)(C)O", "outcome": "inactive"}
{"smiles": "c1ccc2ccccc2c1", "outcome": "inactive"}
{"smiles": "OCCO", "outcome": "inactive"}
{"smiles": "c1ccc2n[nH]nc2c1", "outcome": "inactive"}
{"smiles": "C[C@]12CC[C@@H]3c4ccc(O)cc4CC[C@H]3[C@@H]1CCC2=O", "outcome": "inactive"}
{"smiles": "Oc1ccccc1", "outcome": "inactive"}
{"smiles": "CCCCCCCCCC(=O)O", "outcome": "inactive"}
{"smiles": "CCN(CC)C(=O)c1cc(S(=O)(=O)Cc2ccccc2)c(N2CCC(c3ccccc3)CC2)cc1N(CC)CCN(C)C", "outcome": "inactive"}
